Assay results published in the OligoGym collection.

Each sequence was assayed against SKI (assay: pooled miR-30 sensor sort-seq; sequence = guide strand). Settings: shRNA.
Also: reference of the scale not given here.

Row | Sequence | sensor-assay potency score (higher = more potent)
1 | TAGGAGTAGAAGCTGTCTCGGA | 0.278
2 | TACGGTCTCGCAGCGCTCGGTG | -1.18
3 | TTTGGCTTCCTTGGTGTCCAGG | -1.03
4 | TACACTTGCCGAAGCACTCGTG | -0.466
5 | TTACACTTGCCGAAGCACTCGT | 0.441
6 | TCACTCGCTGACACTGCGGGGG | -0.224
7 | TAGATGTGGAGCTCGTCGCACA | -1.04
8 | TTTCTCCTTCACGTCGTCCAGG | -1.07
9 | TGGAGCTCGTCGCACACCGCGT | -1.77
10 | TTGGTGATGAGCCCGCACGAGG | -1.78
11 | TTCTTCTCGTTCTCGGCGCGGA | -0.778
12 | TCTCACTCGCTGACACTGCGGG | -0.587

These sequences were tested against SLAIN1 in the same assay as above. Settings: shRNA.

Row | Sequence | sensor-assay potency score (higher = more potent)
13 | TATGTCTTGATACAGATGCTGA | -0.777
14 | TTCTTCGGAGCTTATCTCCATT | -0.767
15 | TTGAGGTGAATAATACTGTTGC | -0.0982
16 | TTTATTGCCAACGAAGGTCTTG | 0.0936
17 | TTCTTGAAATTCCATTTCCAGC | -1.69
18 | TATTTGAAGGAAAATACTGGGA | 0.189
19 | TGAAGTAGAAGCATAATCTTGC | 0.776
20 | TTGCCTGAGACTTTCTTCTTGC | 0.429
21 | TACATGTCCCTTTTTTTCCTGA | -0.235
22 | TATATTAAAACACAAAAGGGAA | -0.738
23 | TTCTTCTTGCAGACGAGCCATG | -1.37
24 | TTGAGTCAAAACTCTGACTATT | -1.16
